In all, about 4,700 compounds went through this assay and about 760 (16%) were called active. Not all results are given here. A number with no mark means an inactive call.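 The calls were made as follows: active = inhibition above a cutoff derived from the DMSO control wells (cut at about 28% in these data); inactive = the rest.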
molecular target: Microphthalmia-associated transcription factor (Homo sapiens) (UniProt O75030); assay: blockers of human MITF dimerization – biochemical, AlphaScreen, triplicate, confirmation (AID 1259372); conditions: AlphaScreen MITF homodimerization, biotin/His-MITF beads; at 2.6 µM; active compounds read high
Sequence (O75030 whole entry, looked up): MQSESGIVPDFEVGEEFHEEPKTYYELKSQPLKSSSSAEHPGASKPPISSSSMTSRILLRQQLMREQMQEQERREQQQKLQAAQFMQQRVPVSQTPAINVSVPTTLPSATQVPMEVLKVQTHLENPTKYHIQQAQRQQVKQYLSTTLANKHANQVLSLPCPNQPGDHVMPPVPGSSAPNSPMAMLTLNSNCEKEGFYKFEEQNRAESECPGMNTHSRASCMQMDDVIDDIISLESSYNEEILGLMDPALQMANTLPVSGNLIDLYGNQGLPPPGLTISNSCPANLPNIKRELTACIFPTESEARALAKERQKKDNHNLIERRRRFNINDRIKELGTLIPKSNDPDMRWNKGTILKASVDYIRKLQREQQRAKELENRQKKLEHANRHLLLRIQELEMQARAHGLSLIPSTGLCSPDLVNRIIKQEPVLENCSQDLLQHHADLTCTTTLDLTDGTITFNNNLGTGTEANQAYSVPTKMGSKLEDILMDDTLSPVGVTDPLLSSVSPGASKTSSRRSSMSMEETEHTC

| SMILES | inhibition |
| --- | --- |
| COc1ccc2c(c1)CC(C(=O)Nc1ccc(-c3cn[nH]c3)cc1OCc1ccccc1)CO2 (stereo not drawn) | 56% (active) |
| CCN(CC)CC(=O)Nc1c2c(nc3ccccc13)N(c1cccc(C)c1)CC2 | -3.54% |
| CCOc1cc(CN2CCN(Cc3ccccn3)CC2)ccc1OC | 13.2% |
| O=C(Nc1ccc2c(c1)OCO2)C(c1ccccc1)N(Cc1ccccc1)Cc1ccccc1 (stereo not drawn) | -3.96% |
| COc1cc(CN(CCN(C)C)Cc2ccccc2)cc(OC)c1 | 15.3% |
| Clc1ccc(CN2CCN(CC3CC=CCC3)CC2)cc1 (stereo not drawn) | -2.27% |
| CC1(C)CC(=O)C2=C(C1)Nc1ccccc1N(C(=O)Cc1ccccc1)C2c1ccc(-c2ccc([N+](=O)[O-])cc2)o1 (stereo not drawn) | 12.3% |
| Nc1ccc(S(=O)(=O)O)c2cc(S(=O)(=O)O)cc(O)c12 | 42.7% (active) |
| CN(CCc1ccccn1)CC(=O)N1CCc2ccccc21 | 12.3% |
| Cc1cc(NC(=O)/C=C/C(=O)N(CC(=O)NC2CCCC2)c2ccc(F)cc2)no1 | 10.1% |
| C=CCn1c(SCC(=O)Nc2nc3ccccc3s2)nc(O)cc1=O | -1.3% |
| CCOc1ccc(CN2CCN(C(=O)c3cccc(Cl)c3)CC2)cc1 | -0.91% |
| CC(=O)N1CCN(C(=O)c2ccc(N3CC4CC(C3)c3cccc(=O)n3C4)c(NC(=O)c3cccnc3)c2)CC1 (stereo not drawn) | -11.6% |
| O=[N+]([O-])c1ccc(OCc2nnc(SCCN3CCOCC3)n2-c2ccccc2)cc1 | 2.94% |
| C1=CC2CC1CC2CN1CCN(Cc2c[nH]c3ccccc23)CC1 (stereo not drawn) | -0.81% |
| COc1cccc(CN2CCN(C/C=C/c3ccccc3)CC2)c1OC | 2.33% |
| O=C(Nc1ccc(-c2ccncc2)c(C(F)(F)F)c1)C1COc2ccccc2O1 (stereo not drawn) | 42.5% (active) |
| CSc1nnc(SCc2nc3sc(C(=O)O)c(C)c3c(=O)[nH]2)s1 | 14.3% |
| COc1ccc(CN2CCN(Cc3ccccc3OC)CC2)cc1Br | 5.52% |
| COc1cccc(/C=C(\C#N)c2nc3ccccc3[nH]2)c1OCc1ccc(Cl)cc1Cl | 0.99% |
| CCSc1ccccc1C(=O)N1CCN(c2ccc(-c3ccccn3)nn2)CC1 | 111% (active) |
| c1cc2c(cc1CN1CCN(C3CCCC3)CC1)OCO2 | -0.1% |
| COC(=O)C1(C)NC(c2ccc(C)cc2)C2C(=O)N(c3ccc(F)cc3)C(=O)C21 (stereo not drawn) | 11.8% |
| Cc1ccc(CN2CCN(Cc3ccncc3)CC2)cc1 | 15.2% |

| SMILES | inhibition |
| --- | --- |
| O=C(c1ccc2c(c1)C(=O)N(Cc1cccnc1)C2=O)c1ccc2c(c1)C(=O)N(Cc1cccnc1)C2=O | 51.2% (active) |
| CSc1ccc(CN2CCN(S(=O)(=O)c3ccc([N+](=O)[O-])cc3)CC2)cc1 | 19.9% |
| CCCCCCOC(=O)c1cc(C(=O)OCCCCCC)c(C)nc1C | -4.67% |
| O=C(O)CCCCC1SCC2NC(=O)NC21O (stereo not drawn) | 116% (active) |
| COc1ccc(OCCn2ccnc2C)cc1 | -1.1% |
| Cc1cccc(CSc2n[nH]c(=O)[nH]c2=O)c1 | -2.69% |
| COc1cccc(C(=O)N2CCN(Cc3cc(OC)c(OC)cc3OC)CC2)c1 | 0.86% |
| CC1CCN(S(=O)(=O)c2ccc(Cl)c(C(=O)Nc3ccccc3[N+](=O)[O-])c2)CC1 | 16.1% |
| COc1ccc(NC(=O)CN2CCN(C)CC2)c(OC)c1 | 13% |
| Cc1cc(C(C)(C)C)ccc1OCCN1CCNCC1 | -3.14% |
| OCCOCCN1CCN(Cc2ccc(Cl)cc2)CC1 | 1.57% |
| CS(=O)(=O)N1CCN(Cc2cccc(Cl)c2)CC1 | -2.19% |
| Cc1cc(OCCN2CCN(C)CC2)ccc1C(C)C | -2.72% |
| COCc1nc2ccccc2n1CCc1noc(-c2ccco2)n1 | 6.8% |
| CCN1CCN(CCCCOc2ccccc2F)CC1 | 6.76% |
| CCc1ccc(NC(=O)CS(=O)CC(=O)NCCCc2ccccc2)cc1 (stereo not drawn) | 44.5% (active) |
| O=C1NC(c2ccccc2[N+](=O)[O-])C(C(=O)c2cccs2)C(O)(C(F)(F)F)N1 (stereo not drawn) | 4.8% |
| COC(=O)c1cccc(NS(=O)(=O)c2ccc3ccccc3c2)c1C | 1.98% |
| Cc1cnc(NCc2ccc3c(c2)OCO3)nc1Nc1ccccc1 | -0.48% |
| c1ccc(-c2ccccc2OCCNCCN2CCOCC2)cc1 | 16.9% |
| O=C(CNCc1cccnc1)Nc1ccc(C(=O)N2CCCCC2)cc1 | 7.91% |
| Cc1nc(NC(=O)c2cc(Br)ccc2Cl)sc1C | 11% |
| O=C(c1ccccc1)N1CCN(C2CCCC2)CC1 | -3.05% |
| Cc1ccc(C)c(OCCN2CCOCC2)c1C | 15.2% |
